Experimental data: PubChem BioAssay (NCATS)
Results filed as inconclusive are left out. Active and inactive are the calls of the source. Calls come from the whole dose curve; as a rule, active = well fitted inhibition curve with a large enough effect; inconclusive = small, poorly fitted or top-dose-only effect; inactive = flat fitted curve, though single readings scatter.

Tests used:
Test in all cases: qHTS profiling for inhibitors of Plasmodium falciparum proliferation (AID 504749); note: nearly all actives have a fitted effect of over 60% in size
Conditions in all cases: P. falciparum in erythrocytes, SYBR Green DNA, 72 h; series mostly up to 28.7 µM
CP260 = test system: CP260
Procedure, shortened: (§1)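 In a 72 h erythrocytic culture (37 C, humidified, 5% CO2) at 2.5% hematocrit and 0.3% starting parasitemia, compounds were tested; SYBR Green I in detergent lysis buffer stained parasite DNA overnight.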

CP262 = test system: CP262
Procedure, shortened: as §1

CP265 = test system: CP265
Procedure, shortened: as §1

CP266 = test system: CP266
Procedure, shortened: as §1

CP268 = test system: CP268
Procedure, shortened: as §1

CP269 = test system: CP269
Procedure, shortened: as §1

CP286 = test system: CP286
Procedure, shortened: as §1

CP291 = test system: CP291
Procedure, shortened: as §1

CP297 = test system: CP297
Procedure, shortened: as §1

CP305 = test system: CP305
Procedure, shortened: as §1

CP315 = test system: CP315
Procedure, shortened: as §1

CP325 = test system: CP325
Procedure, shortened: as §1

CP329 = test system: CP329
Procedure, shortened: as §1

CP335 = test system: CP335
Procedure, shortened: as §1

DFO2036 = test system: DFO2036
Procedure, shortened: as §1

DIV14 = test system: DIV14
Procedure, shortened: as §1

DIV17 = test system: DIV17
Procedure, shortened: as §1

DIV30 = test system: DIV30
Procedure, shortened: as §1

Dd2 = test system: Dd2
Procedure, shortened: as §1

ECU = test system: ECU
Procedure, shortened: as §1

FAB9 = test system: FAB9
Procedure, shortened: as §1

GB4 = test system: GB4
Procedure, shortened: as §1

HB3 = test system: HB3
Procedure, shortened: as §1

ICS = test system: ICS
Procedure, shortened: as §1

JCK = test system: JCK
Procedure, shortened: as §1

N140 = test system: N140
Procedure, shortened: as §1

P93_24 = test system: P93_24
Procedure, shortened: as §1

P94_40 = test system: P94_40
Procedure, shortened: as §1

PAD = test system: PAD
Procedure, shortened: as §1

PC15 = test system: PC15
Procedure, shortened: as §1

PC26 = test system: PC26
Procedure, shortened: as §1

PC49 = test system: PC49
Procedure, shortened: as §1

SC27B = test system: SC27B
Procedure, shortened: as §1

TAB113 = test system: TAB113
Procedure, shortened: as §1

TAB165 = test system: TAB165
Procedure, shortened: as §1

W2 = test system: W2
Procedure, shortened: as §1

Measured: Potency

CO/N=C(\C(=O)N[C@@H]1C(=O)N2C(C(=O)[O-])=C(C[N+]3(C)CCCC3)CS[C@@H]12)c1csc(N)n1
inactive: all assays above
